# Screening results (PubChem BioAssay)
# TDP1 inh – qHTS Assay for Inhibitors of Tyrosyl-DNA Phosphodiesterase (TDP1) | Tyrosyl-DNA phosphodiesterase 1 (Homo sapiens), Q9NUW8 | recombinant TDP1, AlphaScreen DNA substrate cleavage | Potency, µM (doses to about 130 µM), inactives show at the top dose activity change, negative = inhibition, usual class: inhibitors | 350,000 compounds, 0.28% hits | AID 485290, 2010; note: potency is the fitted concentration of half-maximal effect; % is set by controls: 0 for no effect and ±100 for the full control effect; nearly all actives have a fitted effect of over 40% in size
# Target sequence (Q9NUW8 whole entry, looked up): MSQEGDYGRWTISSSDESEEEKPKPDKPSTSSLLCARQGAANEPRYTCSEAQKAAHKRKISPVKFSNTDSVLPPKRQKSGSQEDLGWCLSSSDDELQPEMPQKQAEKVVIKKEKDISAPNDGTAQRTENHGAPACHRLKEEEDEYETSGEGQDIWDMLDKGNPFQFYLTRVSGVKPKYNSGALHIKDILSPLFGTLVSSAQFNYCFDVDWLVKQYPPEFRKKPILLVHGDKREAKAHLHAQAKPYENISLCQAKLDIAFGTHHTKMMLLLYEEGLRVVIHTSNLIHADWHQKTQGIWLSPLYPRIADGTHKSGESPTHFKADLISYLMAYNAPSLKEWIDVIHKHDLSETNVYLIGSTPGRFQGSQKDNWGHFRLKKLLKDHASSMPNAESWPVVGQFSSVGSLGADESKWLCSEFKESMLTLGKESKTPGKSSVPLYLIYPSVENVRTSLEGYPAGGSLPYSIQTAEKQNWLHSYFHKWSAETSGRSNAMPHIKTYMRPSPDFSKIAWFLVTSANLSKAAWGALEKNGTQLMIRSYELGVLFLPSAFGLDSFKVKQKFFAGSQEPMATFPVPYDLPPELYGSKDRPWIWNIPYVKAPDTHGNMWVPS
#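 Recombinant human Tdp1 (E. coli-expressed, 1 nM final) preincubated with compounds 15 min at room temperature, then 5'-biotin/3'-phosphotyrosine-FITC DNA substrate (15 nM final) added for 5 min. AlphaScreen beads (10 ug/ml final) added 10 min; cleavage lowers signal.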
# HP1b chromo inh – HTS for Inhibitors of HP1-beta Chromodomain Interactions with Methylated Histone Tails. AID 540317, 2011. Potency, µM (titrated, usually from 114 µM), for the others: top-dose activity change, negative = inhibition, most hits filed as inhibitors. AlphaScreen HP1-beta / biotin-H3K9me3 peptide binding. 390,000 compounds, 0.56% hits. Chromobox protein homolog 1 (Homo sapiens), P83916; note: potency is the fitted concentration of half-maximal effect; nearly all actives have a fitted effect of over 70% in size
#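 Compound inhibition of the preformed complex between 50 nM HP1-beta and 50 nM biotinylated H3K9me3 peptide was read by AlphaScreen. Buffer was PBS pH 7.4 with 0.01% Tween-20. Incubations ran 30 min at room temperature, with 10 ug/mL donor/acceptor beads.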
# Six1-Eya2 inh – qHTS Assay for Inhibitors of the Six1/Eya2 Interaction; activity change, % (concentration not given with the values); AID 651725, 2012; 360,000 compounds, 0.56% hits; AlphaScreen GST-Six1/His-Eya2 binding, biochemical; stronger effect = lower value; Homeobox protein SIX1 (Homo sapiens) + Protein phosphatase EYA2 (Homo sapiens), …; in the data active = activity change below about -65%; inconclusive = mostly about -30% to -63%; note: % is set by controls: 0 for no effect and ±100 for the full control effect
#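 AlphaScreen with GST-Six1 and His-Eya2 (5X mix: 250 nM and 500 nM), glutathione donor and nickel acceptor beads; buffer 50 mM Tris pH 8.0, 300 mM NaCl, 1 mM TCEP; 1 h at 37 C in the dark.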
# BAZ2B block – qHTS Assay for Inhibitors of BAZ2B; Potency, µM (series often up to 114 µM), without a hit: at the top dose activity change, negative = inhibition, hits mostly inhibitors; AlphaScreen BAZ2B-H3K14Ac peptide displacement; 360,000 compounds, 4.4% hits; Bromodomain adjacent to zinc finger domain protein 2B (Homo sapiens), Q9UIF8; note: potency is the fitted concentration of half-maximal effect; % is set by controls: 0 for no effect and ±100 for the full control effect; nearly all actives have a fitted effect of over 60% in size
#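 Compounds, titrated to a top concentration of 110 uM, were incubated 30 min at room temperature with preformed BAZ2B/acetyl-K14 H3 peptide complex (50 nM each). Proximity signal was measured by AlphaScreen after 20 min with beads.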
# CtBP-E1A inh – qHTS Assay for Inhibitors of the CtBP/E1A Interaction. AlphaScreen GST-E1A/His-CtBP binding, 1536-well; stronger effect = lower value. activity change, % (test concentration not listed). 340,000 compounds, 0.49% hits; in the data active = activity change below about -65%; inconclusive = mostly about -30% to -63%; note: % is set by controls: 0 for no effect and ±100 for the full control effect
#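 In 5 uL wells, 23 nL compound meets equimolar GST-E1A and His-CtBP (5X stock 125 nM each) for 2 h, 37 °C. Beads (5X, 50 ug/mL) then 1 h, 37 °C, dark.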
# JMJD2A Tudor inh – qHTS Assay for Inhibitors of JMJD2A-Tudor Domain; Lysine-specific demethylase 4A (Homo sapiens), O75164; AlphaScreen JMJD2A-Tudor / H3K4me3 peptide binding; Potency, µM (highest dose often 114 µM), for inactives: top-dose activity change, negative = inhibition, hits mostly inhibitors; 390,000 compounds, 4.4% hits; note: potency is the fitted concentration of half-maximal effect; % is set by controls: 0 for no effect and ±100 for the full control effect; nearly all actives have a fitted effect of over 50% in size
# The depositor's hits bear a star; ? = inconclusive; / = no result given; [ ] = another dose, or the depositor's remark. Hits are enriched below; roughly 5.3% of the tested compounds scored in any of these assays. Unless noted, calls come from the whole dose curve; as a rule, active = well fitted inhibition curve with a large enough effect; inconclusive = small, poorly fitted or top-dose-only effect; inactive = no such curve, though single readings can be large or run the other way.
SMILES,TDP1 inh,HP1b chromo inh,Six1-Eya2 inh,BAZ2B block,CtBP-E1A inh,JMJD2A Tudor inh
O=C(Oc1c(CN2CCOCC2)cc(Cl)c2cccnc12)c1ccc(F)cc1,4%,-2%,-91*,20µM*,-92*,22µM*
CCN(CC)S(=O)(=O)c1cccc(-c2n[nH]c(=S)n2C(C)COC)c1 (stereo not drawn),-8%,11%,1,13%,0,3.5µM*
CCOC(=O)c1ccc(NC(=O)c2c(NCc3sccc3C)sc3c2CCCCC3)cc1,5%,-8%,/,45µM*,/,56µM*
CCOC(=O)CSc1nnc(NC(=O)CN2CCCCC2)s1,/,23%,7,-4%,6,50µM*
CC(C)C[C@@H](CN)NC(=O)c1nc[nH]c1C(=O)N[C@@H](C)C(=O)CNC[C@H](C)NC(=O)c1nc[nH]c1C(=O)N[C@@H](CC(=O)O)C(=O)O,/,45%,-9,/,-11,56µM*
O=C(CSc1nnc(SCC(=O)c2ccco2)s1)c1ccco1,-1%,?,1,?,-2,20µM*
CCN1CCN(CCOc2cccc(Cl)c2Cl)CC1,6%,?,5,18µM*,/,4µM*
CC(=O)C1=C(C)NC(SCc2ccc(C#N)cc2)=C(C#N)C1c1ccco1 (stereo not drawn),5%,34%,-5,-33%,-6,20µM*
CCOC(=O)/C=C/C(=O)OCc1csc(CC(=O)Nc2ccccc2C)n1,-6%,50%,8,50µM*,9,0%
CC(C)(C)OC(=O)N1CCC(c2c(C(=O)NCc3ccc4c(c3)OCO4)cnn2-c2ccc(F)cc2F)CC1,6%,16%,/,5%[57.1 µM],/,-9%
Cc1cccc(NC(=O)Nc2nnc(N(C)Cc3ccccc3)s2)c1,0%,112%,/,3%,/,46%
O=C(c1ccc(Cl)cc1)N1CCC(c2ccncc2)CC1,-6%,31%,/,0%,/,-3%
COCc1c(Br)c(C)nc(OCC(=O)N/N=C/c2ccco2)c1C#N,-15%,27%,-7,89µM*,1,-27%
O=C(NCc1ccccc1)c1ccc2c(c1)nc1n2CCOC1,5%,28%[57 µM],/,3%,/,2%
CC(=O)Oc1cccc(N2C(=O)c3cccc4c([N+](=O)[O-])ccc(c34)C2=O)c1,/,29%,-2,3%,/,2%
CCOc1ccccc1NC(=O)CSC1=Nc2ccccc2C2=NC(CC(=O)NC3CCCCC3)C(=O)N12 (stereo not drawn),0%,20%,/,-32%,/,-14%
COC(=O)c1ccc(Cn2c(SCc3ccccc3)nc3ccncc32)cc1,7%,51%,/,-1%,/,-2%
C#CCOCCOCCOCCNc1nc(N2CCN(C(=O)[C@H](CCCCN)n3cc([C@@H](N)CO)nn3)CC2)nc(N2CCN(C(=O)[C@H](CCCCN)n3cc([C@@H](N)CC(C)C)nn3)CC2)n1,-4%,22%,0,/,?,56µM*
O=S(=O)(c1ccc(Br)cc1)c1nc(-c2ccco2)oc1SCc1ccccc1F,0%,15%,/,-25%,/,-23%
COc1ccc(OCC(=O)NC(=S)NNC(=O)COc2ccc(Br)cc2Cl)cc1,14%,?,-3,-8%,0,8.9µM*
COc1cc2c(=O)[nH]c3cc([N+](=O)[O-])ccc3c2cc1[N+](=O)[O-],/,/,-22,/,-20,/
CCn1c(-c2ccccc2SC)n[nH]c1=S,3%,7%,0,-15%,18,?
COc1ccc(Nc2cc(C(=O)NCCCN(C)Cc3ccccc3)c3ccccc3n2)c(OC)c1,9%,?,/,?,/,32µM*
CCCCOc1ccc(NC(=O)CN2CCN(CC)CC2)cc1,6%,?,3,56µM*,5,0.79µM*
Cc1c(C)c2ccc(OCC(=O)NCCCn3ccnc3)c(C)c2oc1=O,3%,50%,-6,79µM*,-4,-14%
SMILES,TDP1 inh,HP1b chromo inh,Six1-Eya2 inh,BAZ2B block,CtBP-E1A inh,JMJD2A Tudor inh
N#Cc1ccccc1COC(=O)c1ccc2c(c1)OCO2,-7%,125%,42,34%,/,26%
CN(C)c1cc(Cl)c2nonc2c1N,5%,?,?,50µM*,?,?
Cc1c(C)n2c(SCC(=O)N3CCOCC3)nnc2[nH]c1=O,/,27%,1,-6%,7,32µM*
CCOC(=O)c1cc(S(=O)(=O)N2CCN(c3cccc(C)c3C)CC2)[nH]n1,9%,-2%[57 µM],/,?,/,-31%
c1ccc(-n2cnc3cc(NCc4ccco4)ccc32)cc1,9%,?,-13,?,4,79µM*
CCOc1ccc(/C=C2\SC(=S)N(CCC(=O)O)C2=O)cc1,/,10%,0,-22%,-10,-23%
O=C(c1ccco1)N(Cc1cccc(F)c1)C1CCS(=O)(=O)C1 (stereo not drawn),0%,23%,1,56µM*,3,-13%
Cn1c(=O)c(C(=O)CN2CCCCCC2)c(N)n(Cc2ccccc2)c1=O,5%,16%,-6,3%,0,-12%
CC(=NNC(=S)N1CCN(c2ccccn2)CC1)c1ccccn1,/,?,?,/,?,56µM*
CC[n+]1c(/C=C(\C)OC)sc2ccccc21,12%,41%,-1,56µM*,6,?
Cc1c(N2C(=O)c3ccc4c5c(ccc(c35)C2=O)CC4)c(=O)n(-c2ccccc2)n1C,18µM*,?,-8,56µM*,-11,?
O=C(CCS(=O)(=O)c1ccc(Br)s1)Nc1c(F)cccc1F,1%,28%,/,2%,/,-11%
COc1ccc(CCNC(=O)c2c(C)oc3ncn(C)c(=O)c23)c(OC)c1,-2%,3%,/,12%[57.1 µM],/,-7%
C#CCOCCOCCOCCNc1nc(N2CCN(C(=O)CCCCCCCCCCNC(=O)[C@H](CCCCN)n3cc(CCO)nn3)CC2)nc(N2CCN(C(=O)CCCCCCCCCCNC(=O)[C@@H]([C@H](C)O)n3cc(C)nn3)CC2)n1,11%,-23%,-2,50µM*,0,79µM*
CCc1nnc(N/N=C/c2ccccc2Cl)n1N,6%,16%,2,?,0,89µM*
CC(=O)c1ccc(N2CCN(S(=O)(=O)c3ccc4[nH]c5c(c4c3)CCCC5)CC2)cc1,7%,-16%,/,-37%,/,?
COc1cccc(C2c3c(ncn(-c4ccccc4C(C)(C)C)c3=N)Oc3ccc4ccccc4c32)c1 (stereo not drawn),4%,/,/,/,/,?
CC(=O)c1coc2c1cc(O)c1ccccc12,1%,9%,-1,8%,-3,-12%
